The results in this text go back to the supplement of paper PMC6555819.

What all share (assay): PBM binding z-score (relative to random genomic background probes); higher = stronger binding; sequences stand for … in GC…GCGATTGACAGCGTAGAATGAAGG
Assay [1] deals with FXR:RXRa (NR concentration 270 nM, RXRa partner concentration 90 nM). The method, boiled down: (§1)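 Scanned fluorescence from custom Agilent 4×180K protein-binding microarrays was regression-normalized. Binding z-scores use random background probes as reference. Ligand-free nuclear receptor dimers were incubated on the arrays for 1 h and detected with antibodies against each partner (one per run).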

For assay [2], the system named is LXRa:RXRa (NR concentration 270 nM, RXRa partner concentration 90 nM). The method, boiled down:
as §1

Assay [3] concerns LXRa homodimer (NR concentration 270 nM). The gist of the method: as §1
In assay [4] the test system is LXRb:RXRa (NR concentration 270 nM, RXRa partner concentration 90 nM). The gist of the method: as §1
In assay [5] the test system is LXRb homodimer (NR concentration 270 nM). The gist of the method: as §1
Assay [6] deals with PPARa:RXRa (NR concentration 270 nM, RXRa partner concentration 90 nM). The method, boiled down:
as §1

The subject of assay [7] is PPARg:RXRa (NR concentration 180 nM, RXRa partner concentration 90 nM). The gist of the method: as §1
The test system of assay [8] is PPARg:RXRa 270nM:90nM, anti-RXR (NR concentration 270 nM, RXRa partner concentration 90 nM). The gist of the method: as §1
Assay [9] concerns PPARg:RXRa 30nM:10nM, anti-RXR (NR concentration 30 nM, RXRa partner concentration 10 nM). The method, boiled down: as §1
Assay [10] relates to PPARg:RXRa 90nM:30nM, anti-RXR (NR concentration 90 nM, RXRa partner concentration 30 nM). The gist of the method:
as §1

For the sequence GCACGGAGGACAAGGTCAGAGCTTTGTCCGTAGA, the PBM binding z-score was 1.87 in assay [1]; 1.26 in assay [2]; -0.362 in assay [3]; 1.23 in assay [4]; -0.916 in [5]; 2.15 in assay [6]. The PBM binding z-score in [7] is 0.53; in [8] it was 1.2; in [9], -0.394; in [10] it was 0.459.

For CCGACTGGGGAAGAAAGGTTACCATACCATCCGG, the PBM binding z-score in [1] is 0.169; in assay [2], 0.579; in assay [3] it was -0.0766; in assay [4], 0.683; in [5] it was -0.64; in assay [6] it was 2.22. The PBM binding z-score in [7] worked out at 1.84; in [8], 3.17; in assay [9] it was 1.15; in [10], 2.6.

In the case of GTACCAAGGTGAATTGGTCGTTGATGAGTAGGCG, the PBM binding z-score was 0.321 in assay [1]; 0.0311 in assay [2]; -0.495 in assay [3]; -0.18 in assay [4]; -0.792 in assay [5]; 0.557 in assay [6]. Also, the PBM binding z-score was 0.383 in assay [7], 0.173 in assay [8], -0.286 in [9] and -0.112 in assay [10].

With AATACAGGGTCATCGTAGGCCATAGTACGCACAG, the PBM binding z-score in [1] stood at 7.3; in assay [2], 6.74; in [3], 3.23; in assay [4], 4.97; in [5] it was 1.39; in assay [6], 6.02. In addition, the PBM binding z-score in assay [7] worked out at 6.89; in [8], 6.05; in assay [9] it was 2.98; in assay [10] it was 4.83.

For GCTTACGGGTCAAAGGTTATAGCCTGAATAGAAT, the PBM binding z-score in assay [1] turned out to be 7.79; in [2] it was 5.8; in assay [3], 0.763; in assay [4], 5.69; in [5], 0.503; in [6], 6.88. Also, the PBM binding z-score in [7] was 11.5; in assay [8] it was 9.6; in assay [9], 10.2; in [10], 11.3.

In the case of CCTACTGGGCCAAAGGTCAATGATTCCAATGCTC, the PBM binding z-score in assay [1] amounted to 4.07; in [2] it was 4.39; in assay [3], 2.6; in [4], 4.52; in [5] it was 0.165; in assay [6], 6.29. Also, the PBM binding z-score in assay [7] came out at 12.1; in [8], 10.4; in [9], 10; in assay [10], 12.8.

Take CGTCAAAGTTCAACTAAGGCAACGTAAAGCACGC: the PBM binding z-score is 6.41 in assay [1]; 6.09 in assay [2]; 3.57 in assay [3]; 3.9 in assay [4]; 1.79 in assay [5]; 4.93 in [6]. Besides, the PBM binding z-score in assay [7] was found to be 4.8; in assay [8], 5.53; in [9] it was 1.96; in assay [10], 4.18.

CCTTACGGGTCACTCCAGCTTATAGCATCGGAGT: the PBM binding z-score is 4.62 in assay [1]; 3.14 in [2]; -0.000472 in assay [3]; 2.66 in assay [4]; 0.0792 in assay [5]; 4.46 in assay [6]. Further, the PBM binding z-score worked out at 2.98 in assay [7], 3.49 in assay [8], 0.864 in [9] and 2.44 in assay [10].

For the sequence CGAACTAGGTCATCCACGACAGTGAATACATTGA, the PBM binding z-score amounted to 4.92 in [1]; 2.48 in assay [2]; 0.634 in [3]; 2.23 in assay [4]; 0.18 in assay [5]; 4.92 in assay [6]. For the same sequence, the PBM binding z-score turned out to be 8.03 in assay [7], 6.61 in [8], 4.01 in assay [9] and 5.93 in assay [10].

For CCGACTGGGGCAAAGGTTACCGTACTCAGTACGA, the PBM binding z-score is 1.69 in assay [1]; 1.59 in assay [2]; -0.472 in [3]; 1.95 in [4]; -1.15 in [5]; 5.78 in assay [6]. The PBM binding z-score in assay [7] came out at 10.6; in [8] it was 9.35; in assay [9], 9.56; in assay [10], 9.91.

Consider TCAGACAGCTGAAGGTAACTCAGGTACGCAGTCG, for which the PBM binding z-score in assay [1] was -0.16; in assay [2], 1.22; in assay [3], -0.677; in assay [4], 0.336; in assay [5], -0.931; in [6], 0.454. The PBM binding z-score came to 0.398 in assay [7], 1.49 in assay [8], 2.91 in [9] and 2.14 in assay [10].

Regarding AGCATGAGGTTAAGATCAGGGAAACAGAATACAT, the PBM binding z-score was found to be 1.97 in assay [1]; 2.02 in [2]; 0.07 in assay [3]; 1.75 in assay [4]; 0.151 in assay [5]; 3.06 in [6]. For the same sequence, the PBM binding z-score was found to be 1.14 in assay [7], 1.04 in [8], 0.357 in assay [9] and 0.819 in assay [10].
